Test results: PubChem BioAssay (Tox21)
Results filed as inconclusive are left out. Where a call stands in place of a potency, no number is given. Activity calls are given as the source filed them. Unless noted, calls come from the whole dose curve; as a rule, active = well fitted curve in the direction sought with a large enough effect in the repeat runs; inconclusive = weak or mixed curves; inactive = no such curve, though single readings can be large; an effect the other way counts as inactive or inconclusive.

How the values were obtained:
[1] = qHTS assay to identify small molecule agonists of the sonic hedgehog signaling (Shh) pathway (AID 1259368; calls by dose curve;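 note: NIH/3T3-derived 3T3Gli1-Luc cells carrying a stable Gli1-driven firefly luciferase reporter; series mostly up to about 92 µM; nearly all actives have a fitted effect of over 15% in size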)
Method in brief: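 Following a 24 hr incubation with DMSO-dissolved compounds at 37 C, 5% CO2, Gli1-Luc NIH/3T3-derived cells received luciferase reagent for 30 min at room temperature prior to luminescence measurement.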

[2] = qHTS assay to identify small molecule antagonists of the sonic hedgehog signaling (Shh) pathway (AID 1259369; calls by dose curve; note: nearly all actives have a fitted effect of over 45% in size; note: potency is the fitted concentration of half-maximal effect)
Method in brief: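 Read-out is luminescence from a firefly luciferase gene controlled by the Gli1 response element, in 3T3Gli1-Luc cells pre-incubated 4hr then exposed to compounds and conditioned medium for 24hr.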

[3] = target: Estrogen receptor beta (Homo sapiens) (UniProt Q92731); assay: qHTS assay to identify small molecule agonists of the estrogen receptor beta (ER-beta) signaling pathway (AID 1259377; active = well fitted activation curve with a large enough effect in the signal ratio in the repeat runs, not every such curve was filed as active; the % refers to the signal ratio)
Chain of Estrogen receptor beta (Homo sapiens) (Q92731 whole entry, looked up): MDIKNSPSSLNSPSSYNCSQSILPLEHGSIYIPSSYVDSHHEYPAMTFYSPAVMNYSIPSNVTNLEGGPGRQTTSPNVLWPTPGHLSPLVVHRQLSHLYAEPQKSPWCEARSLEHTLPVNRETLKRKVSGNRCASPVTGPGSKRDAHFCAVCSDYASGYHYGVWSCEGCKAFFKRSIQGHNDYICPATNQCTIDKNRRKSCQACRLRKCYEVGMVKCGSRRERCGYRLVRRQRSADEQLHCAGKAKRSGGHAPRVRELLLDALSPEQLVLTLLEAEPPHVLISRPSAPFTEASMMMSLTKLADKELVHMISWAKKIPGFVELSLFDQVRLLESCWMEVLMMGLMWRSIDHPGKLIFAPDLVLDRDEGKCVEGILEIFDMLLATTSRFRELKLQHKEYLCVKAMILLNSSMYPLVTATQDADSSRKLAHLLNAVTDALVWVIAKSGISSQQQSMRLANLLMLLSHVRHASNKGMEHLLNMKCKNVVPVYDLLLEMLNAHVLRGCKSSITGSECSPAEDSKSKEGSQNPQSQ
Method in brief: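 Beta-lactamase reporter readout: fluorescence of LiveBLAzer B/G FRET substrate after 2 h at room temperature, following 16 h compound treatment of ER-beta-UAS-bla HEK293T cells at 37C in 2% charcoal-stripped FBS medium.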

[4] = target: Estrogen receptor beta (Homo sapiens) (UniProt Q92731); assay: qHTS assay to identify small molecule antagonists of the estrogen receptor beta (ER-beta) signaling pathway (AID 1259378; active = well fitted inhibition curve with a large enough effect in the signal ratio in the repeat runs, not every such curve was filed as active; the % refers to the signal ratio)
Method in brief: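 Antagonist mode: compounds added to beta-lactamase reporter HEK293T ER-beta-UAS cells stimulated with E2 (1nM final), 16 hr at 37C. LiveBLAzer B/G FRET substrate, 2 hours room temperature, fluorescence read-out.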

[5] = qHTS assay to identify small molecule agonists of the androgen receptor (AR) signaling pathway in the presence of an antagonist - cell viability counter screen (AID 1259379); note: nearly all actives have a fitted effect of over 25% in size; note: potency is the fitted concentration of half-maximal effect
Method in brief: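 Each compound was tested at 15 concentrations on MDA-kb2 cells in the presence of 3.0uM nilutamide. Viability was measured by CellTiter-Fluor fluorescence after a 16 hr incubation at 37C in a CO2-free atmosphere.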

[6] = qHTS assay to identify small molecule agonists of the estrogen receptor beta (ER-beta) signaling pathway - cell viability counter screen (AID 1259380); note: nearly all actives have a fitted effect of over 30% in size
Method in brief: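 Compounds dissolved in DMSO were pin-transferred onto ER-beta-UAS-bla HEK293T cells that had settled 6 hr, and exposure ran 16 hr at 37C. Following the reporter read, CellTiter-Glo luminescence after 30 min at room temperature indicated cytotoxicity.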

[7] = target: Androgen receptor (Homo sapiens) (UniProt P10275); assay: qHTS assay to identify small molecule agonists of the androgen receptor (AR) signaling pathway in the presence of an antagonist (AID 1259381; calls by dose curve; note: nearly all actives have a fitted effect of over 15% in size)
Chain of Androgen receptor (Homo sapiens) (P10275 whole entry, looked up): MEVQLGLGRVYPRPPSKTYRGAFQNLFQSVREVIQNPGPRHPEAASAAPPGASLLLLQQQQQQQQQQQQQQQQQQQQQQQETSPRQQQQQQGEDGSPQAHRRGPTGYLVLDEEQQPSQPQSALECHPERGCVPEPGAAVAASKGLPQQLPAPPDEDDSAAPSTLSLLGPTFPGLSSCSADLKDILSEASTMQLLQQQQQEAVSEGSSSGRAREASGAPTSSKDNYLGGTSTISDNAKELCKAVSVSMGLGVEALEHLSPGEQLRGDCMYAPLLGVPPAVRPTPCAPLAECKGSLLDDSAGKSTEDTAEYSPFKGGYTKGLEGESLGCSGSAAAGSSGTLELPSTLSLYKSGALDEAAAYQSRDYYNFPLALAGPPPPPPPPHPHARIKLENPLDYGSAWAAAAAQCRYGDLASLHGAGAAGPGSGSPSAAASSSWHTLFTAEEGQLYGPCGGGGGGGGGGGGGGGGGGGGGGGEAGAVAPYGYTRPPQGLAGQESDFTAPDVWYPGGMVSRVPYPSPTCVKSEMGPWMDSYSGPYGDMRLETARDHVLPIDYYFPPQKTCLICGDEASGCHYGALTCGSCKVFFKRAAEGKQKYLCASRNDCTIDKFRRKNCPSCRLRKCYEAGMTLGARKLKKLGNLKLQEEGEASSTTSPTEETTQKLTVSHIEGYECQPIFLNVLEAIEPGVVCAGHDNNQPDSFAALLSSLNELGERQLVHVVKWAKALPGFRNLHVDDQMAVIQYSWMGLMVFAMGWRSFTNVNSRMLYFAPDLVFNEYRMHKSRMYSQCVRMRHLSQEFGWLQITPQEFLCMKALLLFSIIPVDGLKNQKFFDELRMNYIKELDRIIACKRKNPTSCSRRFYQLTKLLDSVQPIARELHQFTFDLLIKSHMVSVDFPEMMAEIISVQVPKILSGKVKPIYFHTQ
Method in brief: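 Plated MDA-kb2 cells (3,000/well) were pre-incubated 5hr, given nilutamide (3.0uM final) or buffer, then dosed with compounds in DMSO at 15 concentrations. Luciferase activity was quantified by luminescence after 16hr at 37C.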

[8] = qHTS assay to identify small molecule antagonists of the estrogen receptor beta (ER-beta) signaling pathway - cell viability counter screen (AID 1259382);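 note: HEK293T cells carrying ER-beta-UAS-bla reporter stimulated with estradiol; series mostly up to about 92 µM; nearly all actives have a fitted effect of over 55% in size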
Method in brief: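 CellTiter-Glo ATP luminescence measured after the LiveBLAzer read in the same wells; ER-beta-UAS-bla HEK293T cells, 16 hr compound treatment with 1nM 17-beta-estradiol agonist at 37C, 5% CO2.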

[9] = target: Estrogen receptor (Homo sapiens) (UniProt P03372); assay: qHTS assay to identify small molecule agonists of the estrogen receptor alpha (ER-alpha) signaling pathway in the presence of an antagonist (AID 1259383; calls by dose curve; note: top concentration of the series differs between compounds; nearly all actives have a fitted effect of over 15% in size)
Chain of Estrogen receptor (Homo sapiens) (P03372 whole entry, looked up): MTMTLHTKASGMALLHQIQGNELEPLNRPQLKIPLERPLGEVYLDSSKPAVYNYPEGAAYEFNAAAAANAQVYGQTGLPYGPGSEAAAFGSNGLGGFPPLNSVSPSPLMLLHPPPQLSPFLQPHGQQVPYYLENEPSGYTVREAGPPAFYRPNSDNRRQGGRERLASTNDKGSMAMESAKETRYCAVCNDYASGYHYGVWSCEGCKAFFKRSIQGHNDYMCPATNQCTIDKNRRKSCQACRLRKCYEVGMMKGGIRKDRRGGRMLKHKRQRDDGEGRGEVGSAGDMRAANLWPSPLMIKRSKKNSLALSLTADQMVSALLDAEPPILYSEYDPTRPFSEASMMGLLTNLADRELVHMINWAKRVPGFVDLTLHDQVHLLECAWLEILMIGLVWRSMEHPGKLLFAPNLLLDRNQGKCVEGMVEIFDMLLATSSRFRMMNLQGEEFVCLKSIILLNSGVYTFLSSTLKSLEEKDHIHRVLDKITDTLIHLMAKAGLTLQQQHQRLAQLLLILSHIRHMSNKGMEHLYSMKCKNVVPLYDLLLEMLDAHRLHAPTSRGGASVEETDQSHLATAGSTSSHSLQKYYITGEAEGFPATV
Method in brief: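 Luminescent ERE-luciferase reporter, VM7Luc4E2 cells (endogenous ER-alpha); 10.0nM ICI-182,780 final; 15-point compound titration; 22hr at 37C; ONE-Glo, 30min RT.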

[10] = qHTS assay to identify small molecule agonists or antagonists of the thyroid stimulating hormone receptor (TSHR) signaling pathway - wild type cell line counter screen (AID 1259384; calls by dose curve)
Method in brief: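 Counter screen in untransfected Hek293: compounds (15-point titration, triplicate) plus phosphodiesterase inhibitor Ro20-1724 added after 18 h plating; 30 min RT. Intracellular cAMP via competitive d2/cryptate immunoassay, 1 h incubation.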

[11] = target: Thyrotropin receptor (Homo sapiens) (UniProt P16473); assay: qHTS assay to identify small molecule antagonists of the thyroid stimulating hormone receptor (TSHR) signaling pathway (AID 1259385; calls by dose curve; note: nearly all actives have a fitted effect of over 20% in size)
Chain of Thyrotropin receptor (Homo sapiens) (P16473 whole entry, looked up): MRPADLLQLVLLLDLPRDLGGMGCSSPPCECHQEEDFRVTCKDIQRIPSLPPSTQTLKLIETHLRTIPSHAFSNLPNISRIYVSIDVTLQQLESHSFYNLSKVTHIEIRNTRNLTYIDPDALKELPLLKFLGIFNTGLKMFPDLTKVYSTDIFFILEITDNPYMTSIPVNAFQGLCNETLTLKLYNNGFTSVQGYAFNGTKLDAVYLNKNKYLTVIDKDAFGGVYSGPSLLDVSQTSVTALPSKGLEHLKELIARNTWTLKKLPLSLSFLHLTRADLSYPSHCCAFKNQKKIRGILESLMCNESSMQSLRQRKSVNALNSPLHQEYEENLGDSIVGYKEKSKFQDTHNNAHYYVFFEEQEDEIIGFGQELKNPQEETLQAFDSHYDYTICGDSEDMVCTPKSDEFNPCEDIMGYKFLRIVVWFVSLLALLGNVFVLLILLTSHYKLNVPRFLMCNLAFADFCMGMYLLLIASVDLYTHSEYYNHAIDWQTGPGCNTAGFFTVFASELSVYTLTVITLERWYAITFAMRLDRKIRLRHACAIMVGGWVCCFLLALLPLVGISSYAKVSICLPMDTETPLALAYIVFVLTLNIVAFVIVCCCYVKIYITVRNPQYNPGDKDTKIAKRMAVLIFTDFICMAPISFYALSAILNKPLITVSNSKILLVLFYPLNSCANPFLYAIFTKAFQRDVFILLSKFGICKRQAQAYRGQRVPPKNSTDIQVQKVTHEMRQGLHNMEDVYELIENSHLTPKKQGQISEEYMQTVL
Method in brief: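 Antagonist mode: compound-treated TSHR-expressing HEK293 cells were stimulated with 1.5 ng/mL TSH (final) in presence of Ro20-1724 for 30 min at RT. HTRF cAMP detection after 1 h; each compound tested at 15 concentrations, triplicate.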

[12] = qHTS assay to identify small molecule agonists of the estrogen receptor alpha (ER-alpha) signaling pathway in the presence of an antagonist - cell viability counter screen (AID 1259386);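 note: cells exposed to compounds for 22 h at 37 °C before the viability read; nearly all actives have a fitted effect of over 30% in size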; note: potency is the fitted concentration of half-maximal effect
Method in brief: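 Using estrogen-depleted VM7Luc4E2 cells, the 15-concentration compound series was applied together with 10.0nM ICI-182,780 and incubated 22hr at 37C/5% CO2. Cell viability was then scored by CellTiter-Fluor.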

[13] = target: Progesterone receptor (Homo sapiens) (UniProt P06401); assay: qHTS assay to identify small molecule agonists of the progesterone receptor (PR) signaling pathway (AID 1346784; calls by dose curve; note: nearly all actives have a fitted effect of over 30% in size)
Chain of Progesterone receptor (Homo sapiens) (P06401 whole entry, looked up): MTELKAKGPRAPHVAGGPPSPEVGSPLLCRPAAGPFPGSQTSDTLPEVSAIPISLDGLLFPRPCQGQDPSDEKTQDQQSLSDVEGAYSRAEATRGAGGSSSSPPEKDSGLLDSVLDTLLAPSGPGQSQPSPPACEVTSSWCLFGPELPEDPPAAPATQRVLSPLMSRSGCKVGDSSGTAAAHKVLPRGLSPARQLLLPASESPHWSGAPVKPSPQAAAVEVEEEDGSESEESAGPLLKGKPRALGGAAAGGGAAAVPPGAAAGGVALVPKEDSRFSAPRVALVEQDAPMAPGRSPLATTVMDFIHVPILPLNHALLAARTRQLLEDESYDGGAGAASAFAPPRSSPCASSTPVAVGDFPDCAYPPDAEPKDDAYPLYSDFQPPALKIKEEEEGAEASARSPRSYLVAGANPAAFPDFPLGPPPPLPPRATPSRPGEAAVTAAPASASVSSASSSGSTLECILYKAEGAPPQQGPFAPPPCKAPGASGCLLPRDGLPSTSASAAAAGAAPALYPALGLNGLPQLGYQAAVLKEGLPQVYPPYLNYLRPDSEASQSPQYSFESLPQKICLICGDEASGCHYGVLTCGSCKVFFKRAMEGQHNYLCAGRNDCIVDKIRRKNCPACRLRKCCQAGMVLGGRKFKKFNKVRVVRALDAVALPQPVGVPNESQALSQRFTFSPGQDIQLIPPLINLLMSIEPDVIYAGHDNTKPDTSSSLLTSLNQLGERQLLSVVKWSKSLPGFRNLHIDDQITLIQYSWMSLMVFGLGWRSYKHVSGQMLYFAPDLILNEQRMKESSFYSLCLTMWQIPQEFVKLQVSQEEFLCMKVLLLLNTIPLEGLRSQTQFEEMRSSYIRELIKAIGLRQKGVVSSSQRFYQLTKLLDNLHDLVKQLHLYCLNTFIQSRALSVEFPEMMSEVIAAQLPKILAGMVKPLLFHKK
Method in brief: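 HEK 293T PR-UAS-bla reporter cells, 2% charcoal-stripped FBS; 6 hr settle at 37C/5% CO2, compound (DMSO) 16 hr, LiveBLAzer B/G FRET substrate 2 hr RT, fluorescence intensity read.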

[14] = target: Progesterone receptor (Homo sapiens) (UniProt P06401); assay: qHTS assay to identify small molecule antagonists of the progesterone receptor (PR) signaling pathway (AID 1346795; active = well fitted inhibition curve with a large enough effect in the signal ratio in the repeat runs, not every such curve was filed as active; the % refers to the signal ratio)
Method in brief: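 Beta-lactamase reporter, HEK293T PR-UAS-bla line; 2% charcoal-stripped FBS; 6 hr pre-incubation, 37C/5% CO2. Compound + R5020 1 nM final, 16 hr. LiveBLAzer B/G FRET substrate, 2 hr RT; fluorescence intensity read.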

[15] = qHTS assay to identify small molecule antagonists of the progesterone receptor (PR) signaling pathway - cell viability counter screen (AID 1346798); note: series mostly up to about 92 µM; nearly all actives have a fitted effect of over 50% in size
Method in brief: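 Luminescence readout (CellTiter-Glo, 30 min, RT) of viability in PR-UAS-bla HEK293T cells exposed to compound and R5020 agonist for 16 hr at 37C, 5% CO2; run in the same wells as the beta-lactamase reporter read.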

[16] = qHTS assay to identify small molecule agonists of the progesterone receptor (PR) signaling pathway - cell viability counter screen (AID 1346799; calls by dose curve; note: nearly all actives have a fitted effect of over 45% in size)
Method in brief: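 HEK293T PR-UAS-bla, 3,000 cells/well, 2% charcoal-stripped FBS; 6 h settle, compound 16 h at 37C/5% CO2; LiveBLAzer 2 h RT, then CellTiter-Glo 30 min RT, luminescence read.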

[17] = qHTS assay to identify small molecule antagonists of the TGF-beta/Smad signaling pathway - cell viability counter screen (AID 1346824); note: nearly all actives have a fitted effect of over 50% in size
Method in brief: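 Cytotoxicity counter-screen run in the same wells as the beta-lactamase Smad reporter read: CellTiter-Glo luminescence after 30 min at room temperature. HEK 293T SBE-bla cells had 5 hr compound exposure at 37 C with TGF-beta1 (0.25 ng/mL stock).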

[18] = qHTS assay to identify small molecule agonists of the TGF-beta/Smad signaling pathway - cell viability counter screen (AID 1346829); note: top concentration of the series differs between compounds; nearly all actives have a fitted effect of over 45% in size
Method in brief: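 Compound-treated SBE-bla HEK 293T cells (5 hr, 37 C) were assessed for viability with CellTiter-Glo in parallel with the reporter read.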

[19] = qHTS assay to identify small molecule agonists of the TGF-beta/Smad signaling pathway (AID 1346859; active = well fitted activation curve with a large enough effect in the signal ratio in the repeat runs, not every such curve was filed as active; the % refers to the signal ratio; note: series mostly up to about 77 µM)
Method in brief: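 Read-out: fluorescence at 460 and 530 nm (405 nm excitation) after a 2 hr room-temperature incubation with beta-lactamase FRET substrate. SBE-bla HEK 293T cells had been treated with test compounds for 5 hr at 37 C.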

[20] = target: Thyrotropin-releasing hormone receptor (Homo sapiens) (UniProt P34981); assay: qHTS assay to identify small molecule antagonists of the thyrotropin-releasing hormone receptor (TRHR) signaling pathway (AID 1346877; active = well fitted inhibition curve with a large enough effect in the repeat runs, not every such curve was filed as active; note: series mostly up to about 51 µM)
Chain of Thyrotropin-releasing hormone receptor (Homo sapiens) (P34981 whole entry, looked up): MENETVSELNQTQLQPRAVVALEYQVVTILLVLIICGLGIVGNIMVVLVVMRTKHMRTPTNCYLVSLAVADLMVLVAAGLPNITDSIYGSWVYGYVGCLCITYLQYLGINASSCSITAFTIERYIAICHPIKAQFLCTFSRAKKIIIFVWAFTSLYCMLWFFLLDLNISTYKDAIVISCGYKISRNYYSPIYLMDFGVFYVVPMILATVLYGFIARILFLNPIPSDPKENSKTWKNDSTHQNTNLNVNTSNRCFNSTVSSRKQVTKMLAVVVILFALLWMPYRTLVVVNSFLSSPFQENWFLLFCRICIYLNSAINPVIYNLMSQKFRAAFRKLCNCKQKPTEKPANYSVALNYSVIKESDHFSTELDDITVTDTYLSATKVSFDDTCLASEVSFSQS
Method in brief: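 Calcium signal in dye-loaded TRHR/HEK293 cells; compounds added 5 min before TRH (1 nM final); fluorescence monitored 3 min at 1 s steps.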

Compound	Potency [1]	Potency [2]	Potency [3]	Potency [4]	Potency [5]	Potency [6]	Potency [7]	Potency [8]	Potency [9]	outcome [10]	Potency [11]	Potency [12]	Potency [13]	Potency [14]	Potency [15]	Potency [16]	Potency [17]	Potency [18]	Potency [19]	outcome [20]
Cc1cc(C)cc(N)c1	inactive	inactive	inactive	inactive	inactive	inactive	inactive	inactive	inactive	inactive	inactive	inactive	inactive	inactive	inactive	inactive	inactive	inactive	inactive	inactive
Nc1cccc2c1CN(C1CCC(=O)NC1=O)C2=O (centres undefined)	inactive	inactive	inactive	inactive	inactive	inactive		inactive	inactive	inactive	inactive	inactive	inactive	inactive	inactive	inactive	inactive	inactive	inactive	inactive
CCCCN(CCCC)C(C(N)=O)c1ccc(OC)cc1 (centres undefined)	inactive	inactive	inactive	inactive	inactive	inactive		inactive	inactive			inactive	inactive	inactive	inactive		inactive	inactive	inactive	
CO/N=C(/C(=O)N[C@@H]1C(=O)N2C(C(=O)O)=C(COC(N)=O)CS[C@H]12)c1ccco1	inactive	inactive	inactive	inactive	inactive	inactive		inactive		inactive	inactive	inactive			inactive	inactive		inactive	inactive	
COC(=O)CCS	inactive	inactive	inactive	inactive	inactive	inactive		inactive	inactive	inactive	inactive	inactive		inactive	inactive		inactive	inactive	inactive	
Cc1ccc(C(C)(C)O)cc1	inactive	inactive	inactive	inactive	inactive	inactive		inactive	inactive	inactive	inactive	inactive	inactive		inactive	inactive		inactive	inactive	
C=CC(C)(CCC=C(C)C)OC(=O)CC(C)C (centres undefined)	inactive	inactive	inactive	inactive	inactive	inactive		inactive	inactive	inactive	inactive	inactive			inactive	inactive	inactive	inactive	inactive	inactive
OC1(c2ccccc2)CCNCC1	inactive	inactive	inactive	inactive	inactive	inactive	inactive	inactive		inactive	inactive	inactive			inactive	inactive	inactive	inactive	inactive	inactive
CC(C)(C)C(=O)C(=O)O	inactive	inactive	inactive	inactive	inactive	inactive		inactive	inactive			inactive	inactive	inactive	inactive	inactive	inactive	inactive	inactive	
COc1ncnc(NS(=O)(=O)c2ccc(N)cc2)c1OC	inactive	inactive	inactive	inactive	inactive	inactive		inactive	inactive			inactive		inactive	inactive		inactive	inactive	inactive	inactive
CO[C@]1(NC(=O)CSC(F)F)C(=O)N2C(C(=O)O)=C(CSc3nnnn3CCO)CO[C@H]21	inactive	inactive	inactive	inactive	inactive	inactive		inactive	inactive	inactive	inactive	inactive	inactive		inactive	inactive	inactive	inactive	inactive	inactive
COc1cc(C(=O)NCCCCCC(=O)O)cc(OC)c1OC	inactive	inactive	inactive	inactive	inactive	inactive		inactive	inactive	inactive	inactive	inactive	inactive	inactive	inactive	inactive	inactive	inactive	inactive	inactive
O=C1NCCN1CCO	inactive	inactive	inactive	inactive	inactive	inactive		inactive				inactive	inactive	inactive	inactive	inactive	inactive	inactive	inactive	
OC(CCN1CCCC1)(c1ccccc1)C1CCCCC1 (centres undefined)	inactive	8.41 µM (active)	inactive	inactive	inactive	inactive	inactive	inactive		inactive		inactive			inactive	inactive	inactive	inactive	inactive	
CC(=O)OCC(=O)NCCCOc1cccc(CN2CCCCC2)c1	inactive	inactive	inactive	inactive	inactive	inactive	inactive	inactive		inactive	inactive	inactive	inactive	inactive		inactive	inactive	inactive	inactive	
CC(=O)Nc1cc(S(=O)(=O)O)cc2cc(S(=O)(=O)O)c(N=Nc3ccccc3)c(O)c12	inactive	inactive	inactive	inactive	27.3 µM (active)	inactive		inactive	inactive			17.2 µM (active)		inactive	inactive	inactive	inactive	inactive	inactive	
